# Test results reported in PubChem BioAssay (NCI).
# The panel holds about 79,000 compounds, 15% with a hit somewhere; the sample as a whole holds those more often. A number with no mark means an inactive call. The source made the active and inactive calls. Rule as the data show it: active = growth inhibition above about 70%; inactive = the rest.
# Legend:
# [1] = NCI Yeast Anticancer Drug Screen. Data for the rad50 strain (AID 155);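 also: 0% = growth of vehicle-only cultures of the same strain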; settings: S. cerevisiae rad50 strain growth inhibition, active compounds read high
# Summary of the method: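 Relative growth inhibition (compound vs vehicle) was measured in yeast with a defined repair-gene alteration.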
# [2] = NCI Yeast Anticancer Drug Screen. Data for the mec2-1 strain (AID 157); settings: S. cerevisiae mec2-1 strain, active compounds read high
# Summary of the method: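 Yeast mec2-1 mutant treated with compound. Readout: growth inhibition vs vehicle controls.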
# [3] = NCI Yeast Anticancer Drug Screen. Data for the sgs1 mgt1 strain (AID 161);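 also: 0% = growth of cultures given vehicle only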; settings: S. cerevisiae sgs1 mgt1 strain, active compounds read high
# Summary of the method: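 Genetically altered yeast, compound exposure, growth inhibition relative to vehicle.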
# [4] = NCI Yeast Anticancer Drug Screen. Data for the cln2 rad14 strain (AID 165);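 also: 0% = growth equal to vehicle treated cultures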; settings: S. cerevisiae cln2 rad14 strain, active compounds read high
# Summary of the method: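 cln2 rad14 yeast strain; compound exposure; growth inhibition read vs vehicle controls.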
# [5] = NCI Yeast Anticancer Drug Screen. Data for the bub3 strain (AID 167); settings: S. cerevisiae bub3 mutant strain, active compounds read high
# Summary of the method: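 Screening used yeast with an engineered genetic alteration affecting cell cycle control. Compound-exposed cultures were compared with vehicle cultures, and reduced growth was taken as inhibition.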
# [6] = NCI Yeast Anticancer Drug Screen. Data for the mlh1 rad18 strain (AID 175); settings: S. cerevisiae mlh1 rad18 strain growth inhibition, active compounds read high
# Summary of the method: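 Yeast w/ defined DNA-repair lesions; compound exposure; growth vs vehicle controls → % inhibition.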
# [7] = at 5.0 µM (retest, dose inferred, filed as 0.5)
# [8] = at 50.0 µM (retest, dose inferred, filed as 5.0)
smiles,measurement,setting,value
NN1CCOC(c2ccccc2)C1 (stereo not drawn),growth inhibition,[1]; [7],15%
same,growth inhibition,[1]; [8],57%
same,growth inhibition,[2]; [7],11%
same,growth inhibition,[2]; [8],24%
same,growth inhibition,[3]; [7],7%
same,growth inhibition,[3]; [8],49%
same,growth inhibition,[4]; [7],0%
same,growth inhibition,[4]; [8],4%
same,growth inhibition,[5]; [7],34%
same,growth inhibition,[5]; [8],61%
same,growth inhibition,[6]; [7],-12%
same,growth inhibition,[6]; [8],28%
Oc1ccc(Cc2ccccc2Cl)c(O)c1,growth inhibition,[1]; [7],1%
same,growth inhibition,[1]; [8],99% (active)
same,growth inhibition,[2]; [7],-4%
same,growth inhibition,[2]; [8],99% (active)
same,growth inhibition,[3]; [7],-3%
same,growth inhibition,[3]; [8],99% (active)
same,growth inhibition,[4]; [7],1%
same,growth inhibition,[4]; [8],98% (active)
same,growth inhibition,[5]; [7],-1%
same,growth inhibition,[5]; [8],99% (active)
same,growth inhibition,[6]; [7],-22%
same,growth inhibition,[6]; [8],98% (active)
CN(C)c1ccc(/C=C\C(=O)c2ccccc2)cc1,growth inhibition,[1]; [7],7%
same,growth inhibition,[1]; [8],57%
same,growth inhibition,[2]; [7],1%
same,growth inhibition,[2]; [8],28%
same,growth inhibition,[3]; [7],6%
same,growth inhibition,[3]; [8],75% (active)
same,growth inhibition,[4]; [7],13%
same,growth inhibition,[4]; [8],15%
same,growth inhibition,[5]; [7],8%
same,growth inhibition,[5]; [8],77% (active)
same,growth inhibition,[6]; [7],32%
same,growth inhibition,[6]; [8],53%
C=C1C(=O)OC2/C=C(\COC(C)=O)CCC(OC(C)=O)C3=CC(OC3=O)C12 (stereo not drawn),growth inhibition,[1]; at 50.0 µM unless noted,-0.4%
same,growth inhibition,[2]; at 50.0 µM unless noted,10.4%
same,growth inhibition,[3]; at 50.0 µM unless noted,-22.2%
same,growth inhibition,[4]; at 50.0 µM unless noted,-6.5%
same,growth inhibition,[5]; at 50.0 µM unless noted,-30.1%
CC(=O)O[C@H]1C(=O)[C@@]2(C)C(C(OC(=O)c3ccccc3)[C@]3(O)CC(OC(=O)[C@H](OC(=O)CCC(=O)O)C(NC(=O)c4ccccc4)c4ccccc4)C(C)=C1C3(C)C)C1(OC(C)=O)COC1C[C@@H]2OC(=O)CCC(=O)O (stereo partly drawn),growth inhibition,[1]; at 50.0 µM unless noted,29.6%
same,growth inhibition,[2]; at 50.0 µM unless noted,-5.45%
same,growth inhibition,[3]; at 50.0 µM unless noted,-25.4%
same,growth inhibition,[4]; at 50.0 µM unless noted,-7.4%
same,growth inhibition,[5]; at 50.0 µM unless noted,-8.05%
O=C1NC(=S)N/C1=C\c1ccc(Cl)cc1,growth inhibition,[1]; at 50.0 µM unless noted,-5.75%
same,growth inhibition,[2]; at 50.0 µM unless noted,-4.8%
same,growth inhibition,[3]; at 50.0 µM unless noted,15%
same,growth inhibition,[4]; at 50.0 µM unless noted,-5.9%
same,growth inhibition,[5]; at 50.0 µM unless noted,-9.3%
Nc1ncc(C(=O)O)s1,growth inhibition,[1]; at 50.0 µM unless noted,-17.3%
same,growth inhibition,[2]; at 50.0 µM unless noted,-4.6%
same,growth inhibition,[3]; at 50.0 µM unless noted,-23.1%
same,growth inhibition,[4]; at 50.0 µM unless noted,7.35%
same,growth inhibition,[5]; at 50.0 µM unless noted,3.35%
same,growth inhibition,[6]; at 50.0 µM unless noted,-4.8%
COc1cc(-c2cc(=O)c3c(O)c(OC)c(OC)c(OC)c3o2)cc(OC)c1OC,growth inhibition,[1]; at 50.0 µM unless noted,-9.45%
same,growth inhibition,[2]; at 50.0 µM unless noted,-2.7%
same,growth inhibition,[3]; at 50.0 µM unless noted,-10.8%
same,growth inhibition,[4]; at 50.0 µM unless noted,-10%
same,growth inhibition,[5]; at 50.0 µM unless noted,-20.8%
Nc1[nH]c(=O)[nH]c(=O)c1[N+](=O)[O-],growth inhibition,[1]; at 50.0 µM unless noted,5.4%
same,growth inhibition,[2]; at 50.0 µM unless noted,-6.8%
same,growth inhibition,[3]; at 50.0 µM unless noted,-7.1%
same,growth inhibition,[4]; at 50.0 µM unless noted,-8.5%
same,growth inhibition,[5]; at 50.0 µM unless noted,-9.35%
Cc1cccc(NC(=O)Nc2ccccc2F)n1,growth inhibition,[1]; at 50.0 µM unless noted,-2.7%
same,growth inhibition,[2]; at 50.0 µM unless noted,5.65%
same,growth inhibition,[3]; at 50.0 µM unless noted,-8.95%
same,growth inhibition,[4]; at 50.0 µM unless noted,-26.9%
same,growth inhibition,[5]; at 50.0 µM unless noted,-6.95%
CCC/C(=N\NC(=S)N1CCN(c2ccccn2)CC1)c1ccccn1,growth inhibition,[1]; at 50.0 µM unless noted,87.3% (active)
same,growth inhibition,[2]; at 50.0 µM unless noted,90.3% (active)
same,growth inhibition,[3]; at 50.0 µM unless noted,88.8% (active)
same,growth inhibition,[4]; at 50.0 µM unless noted,80.5% (active)
same,growth inhibition,[5]; at 50.0 µM unless noted,20.9%
CN1CCc2nc[nH]c2C1,growth inhibition,[1]; at 50.0 µM unless noted,17.2%
same,growth inhibition,[2]; at 50.0 µM unless noted,-4.95%
same,growth inhibition,[3]; at 50.0 µM unless noted,3.2%
same,growth inhibition,[4]; at 50.0 µM unless noted,10.1%
same,growth inhibition,[5]; at 50.0 µM unless noted,6.4%
CCc1nc(Cl)nc(Cl)c1Cl,growth inhibition,[1]; at 50.0 µM unless noted,-9.1%
same,growth inhibition,[2]; at 50.0 µM unless noted,-17.1%
same,growth inhibition,[3]; at 50.0 µM unless noted,-18.2%
same,growth inhibition,[4]; at 50.0 µM unless noted,0.2%
same,growth inhibition,[5]; at 50.0 µM unless noted,-8.5%
C/C(=N\NC(=S)N1CCC(N2CCCCC2)CC1)c1ccccn1,growth inhibition,[1]; at 50.0 µM unless noted,83.8% (active)
same,growth inhibition,[2]; at 50.0 µM unless noted,88.1% (active)
same,growth inhibition,[3]; at 50.0 µM unless noted,88% (active)
same,growth inhibition,[4]; at 50.0 µM unless noted,84.8% (active)
same,growth inhibition,[5]; at 50.0 µM unless noted,86% (active)
Cc1ccc(C2=CC=C(c3ccccc3)C2)cc1,growth inhibition,[1]; at 50.0 µM unless noted,-22.1%
same,growth inhibition,[2]; at 50.0 µM unless noted,5.8%
same,growth inhibition,[3]; at 50.0 µM unless noted,-24.1%
same,growth inhibition,[4]; at 50.0 µM unless noted,58.6%
same,growth inhibition,[5]; at 50.0 µM unless noted,4.4%
COc1cccc2c1C(=O)c1c(O)c3c(c(O)c1C2=O)C[C@@](O)(C(=O)CO)CC3OC1CC(O)C(O)C(C)O1 (stereo partly drawn),growth inhibition,[1]; at 50.0 µM unless noted,72% (active)
same,growth inhibition,[2]; at 50.0 µM unless noted,52.8%
same,growth inhibition,[3]; at 50.0 µM unless noted,33.2%
same,growth inhibition,[4]; at 50.0 µM unless noted,28.8%
same,growth inhibition,[5]; at 50.0 µM unless noted,63.2%
Nc1c(Cl)ccc2c(Cl)ccnc12,growth inhibition,[1]; at 50.0 µM unless noted,-1.15%
same,growth inhibition,[2]; at 50.0 µM unless noted,-9.55%
same,growth inhibition,[3]; at 50.0 µM unless noted,-7.2%
same,growth inhibition,[4]; at 50.0 µM unless noted,-21.1%
same,growth inhibition,[5]; at 50.0 µM unless noted,-9.55%
OC1(c2cccc(C(F)(F)F)c2)CCN(C2CC2c2ccccc2)CC1 (stereo not drawn),growth inhibition,[1]; at 50.0 µM unless noted,87.2% (active)
same,growth inhibition,[2]; at 50.0 µM unless noted,77.7% (active)
same,growth inhibition,[3]; at 50.0 µM unless noted,90.8% (active)
same,growth inhibition,[4]; at 50.0 µM unless noted,85.1% (active)
same,growth inhibition,[5]; at 50.0 µM unless noted,84.3% (active)
C=C(C#N)CSc1c(Cl)c(Cl)c(Cl)c(Cl)c1Cl,growth inhibition,[1]; at 50.0 µM unless noted,34.5%
same,growth inhibition,[2]; at 50.0 µM unless noted,13%
same,growth inhibition,[3]; at 50.0 µM unless noted,9.2%
same,growth inhibition,[4]; at 50.0 µM unless noted,17.7%
same,growth inhibition,[5]; at 50.0 µM unless noted,16.8%
C1COC2SC3=C(SC(=C4SC5=C(SCCS5)S4)S3)SC2O1 (stereo not drawn),growth inhibition,[1]; at 50.0 µM unless noted,3.05%
same,growth inhibition,[2]; at 50.0 µM unless noted,-2.05%
same,growth inhibition,[3]; at 50.0 µM unless noted,19.2%
same,growth inhibition,[4]; at 50.0 µM unless noted,-5.6%
same,growth inhibition,[5]; at 50.0 µM unless noted,8.85%
CC(=O)Nc1ccccc1C(C#N)Cc1ccccc1 (stereo not drawn),growth inhibition,[1]; at 50.0 µM unless noted,13.3%
same,growth inhibition,[2]; at 50.0 µM unless noted,5.55%
same,growth inhibition,[3]; at 50.0 µM unless noted,14.1%
same,growth inhibition,[4]; at 50.0 µM unless noted,-32.4%
same,growth inhibition,[5]; at 50.0 µM unless noted,1.15%
same,growth inhibition,[6]; at 50.0 µM unless noted,8.95%
CC(C)=CC(=O)CNC(N)=S,growth inhibition,[1]; at 50.0 µM unless noted,36.1%
same,growth inhibition,[2]; at 50.0 µM unless noted,17.9%
same,growth inhibition,[3]; at 50.0 µM unless noted,16.4%
same,growth inhibition,[4]; at 50.0 µM unless noted,10.7%
same,growth inhibition,[5]; at 50.0 µM unless noted,0.25%
